Data from PubChem BioAssay (NCI).
Compounds without any hit were thinned out: in the full panel of roughly 83,000, 20% have a hit.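 Results are percent growth after 48 hours of single-concentration exposure. 100 means growth as in untreated cells, lower positive values show inhibition; negative values down to -100 show cell death.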 Values without a mark were called inactive. Activity calls are given as the source filed them. Rule for the calls: active = growth percent below 10; inactive = the rest.

What was measured:
Experiment in all cases: NCI-60 one-dose screen, 48 h (100 = growth as untreated, 0 = no growth, -100 = all killed)
Conditions in all cases: 10 µM unless noted
[1] = system: DU-145 prostate
[2] = system: K-562 leukemia
[3] = system: MALME-3M melanoma
[4] = system: MDA-MB-231 breast
[5] = system: RXF 393 renal
[6] = system: SF-268 CNS
[7] = system: SF-295 CNS
[8] = system: SF-539 CNS
[9] = system: UACC-257 melanoma
[10] = system: M14 melanoma
[11] = system: HCT-15 colon
[12] = system: HT29 colon
[13] = system: SNB-75 CNS
[14] = system: SNB-19 CNS
[15] = system: U251 CNS
[16] = system: PC-3 prostate
[17] = system: SK-MEL-5 melanoma
[18] = system: UACC-62 melanoma
[19] = system: LOX IMVI melanoma
[20] = system: SK-MEL-28 melanoma

| Compound | growth [1] | growth [2] | growth [3] | growth [4] | growth [5] | growth [6] | growth [7] | growth [8] | growth [9] | growth [10] | growth [11] | growth [12] | growth [13] | growth [14] | growth [15] | growth [16] | growth [17] | growth [18] | growth [19] | growth [20] |
| --- | --- | --- | --- | --- | --- | --- | --- | --- | --- | --- | --- | --- | --- | --- | --- | --- | --- | --- | --- | --- |
| CCOC(=O)c1ccccc1NC1=C(Cl)C(=O)c2nc(C)ccc2C1=O | 112% | 89.6% | 107% | 90.3% | 102% | 99.2% | 110% | 96.1% | 99.2% | 109% | 91.7% | 112% | 81.1% | 92.8% | 104% | 96.8% | 99.9% | 95% | 98.7% | 107% |
| COc1ccc(C2C(C#N)=C(/N=C/c3ccc(Cl)cc3)Oc3c2sc2c(C)cccc32)cc1 (stereo not given) | 26.1% | 9.73% (active) | 50.2% | 33.9% | -5.77% (active) | 52.9% | 8.79% (active) | 1.34% (active) | 70.9% | 0.955% (active) | 18.8% | 1.39% (active) | 29.2% | 27.9% | 14.1% | 19.2% | 27.8% | 23% | 41.6% | 61.8% |
| COc1ccc2c(c1)C=CC1(O2)Oc2ccc(OC)cc2C=C1C (stereo not given) | 34.1% | 8.41% (active) | 55.2% | 2.14% (active) | -12.3% (active) | 54.4% | 7.92% (active) | -11% (active) | 73% | 3.03% (active) | 24.7% | 4.04% (active) | -8.45% (active) | 27.5% | 12.3% | 29.8% | 24.9% | 19.1% | 22.2% | 54.2% |
| Cc1[nH]c(C(=O)Nc2ccc(S(=O)(=O)N3CCCCC3)cc2OCCOCCOCCOCCOCCOCCOCCOCCOCCOc2cc(S(=O)(=O)N3CCCCC3)ccc2NC(=O)c2[nH]c(C)c3c2CCCCC3=O)c2c1C(=O)CCCC2 | 47.3% | 19.2% | 3.69% (active) | 11.6% | 47% | 44.3% | 30.8% | 14.1% | -27% (active) | 14% | 30.9% | 4.45% (active) | -2.1% (active) | 33.3% | 24.3% | 28.8% | 14.8% | -32.5% (active) | -75.1% (active) | 35.1% |
| Oc1ccc(-c2nc3ccc(/C(=N\N=C\c4ccc(Cl)cc4)c4ccccc4)cc3[nH]2)cc1 | 88.3% | 70.8% | 101% | 91.1% | 93.5% | 90.9% | 82.6% | 87% | 92% | 63.5% | 71.1% | 75.4% | 93.4% | 91.7% | 86.6% | 52.9% | 84.1% | 84.1% | 57.4% | 91% |
| CCCCCCCCCCCC(=O)NC(C)(C)C(=O)N1CCCC1C(=O)NC(C)(C)C(=O)NC(C)(C)C(=O)N1CCCC1C(=O)NC(C)(C)C(=O)NC(C)(C)C(=O)N1CCCC1C(=O)NC(C)C(=O)NCCC(=O)NC(C)C(=O)NC(C)(C)C(=O)NC(C)(C)C(=O)NC(C)(C)C(=O)NCCC(=O)NC(C)(C)C(=O)NC(C)(C)C(=O)NC(C)(C)C(=O)NC(C)C(=O)NCCC(=O)O (stereo not given) | -99.4% (active) | -65.4% (active) | -89.4% (active) | -87.5% (active) | -94.5% (active) | -60.6% (active) | -97.1% (active) | -92% (active) | -91.8% (active) | -97.3% (active) | -96.5% (active) | -86.6% (active) | -89.7% (active) | -97.4% (active) | -94.7% (active) | -93% (active) | -98.5% (active) | -90.9% (active) | -92.4% (active) | -93.8% (active) |
| CC(=O)Nc1nc(C)c(-c2csc(Nc3ccccc3)n2)s1 | 30% | 24.8% | 13% | 33% | 6.02% (active) | 46.7% | 11.9% | 15.9% | 50.7% | 35.3% | 16.4% | 28.7% | 38.3% | 35.8% | 40.8% | 31.8% | 9.06% (active) | 21.4% | 21.4% | 38.1% |
| Cc1c(C(=O)/C=C/c2ccc(Cl)cc2)nnn1-c1ccc2oc(=O)ccc2c1 | 104% | 83.4% | 98.8% | 94% | 86.5% | 102% | 88.9% | 99.5% | 99.9% | 95.6% | 87.3% | 101% | 104% | 96.3% | 96.7% | 92% | 97.7% | 83.6% | 80.7% | 106% |
| CN1CCN(Cc2ccc(NC(=O)c3cncc(C#Cc4cnc(N)nc4)c3)cc2C(F)(F)F)CC1 | 34.4% | 5.93% (active) | -31.1% (active) | -7.34% (active) | 26.4% | 28.1% | 33.1% | 14.6% | 22.1% | -19.3% (active) | 17.2% | 14.3% | 41.5% | 57.4% | 30.3% | 35.1% | 38% | -0.0134% (active) | 4.32% (active) | 2.04% (active) |
| C#CCN(C)CCCOc1ccc(NC(=O)CCCCCCC(=O)NO)cc1Cl | 26.3% | 18.5% | 21.1% | 16.3% | -44.3% (active) | 39.3% | 7.83% (active) | 20.3% | 25.6% | 23% | 64.9% | 10.5% | 26.3% | 30.3% | 8.98% (active) | 26.5% | -4.82% (active) | -28.9% (active) | -61.4% (active) | 27.1% |
| Clc1cccc(/C=N/Nc2nc(N/N=C/c3cccc(Cl)c3)nc(N3CCOCC3)n2)c1 | 42.5% | 11.8% | -43.7% (active) | 71.3% | 17.4% | 65.9% | 57.7% | 43.6% | 39.1% | 35.2% | -11.1% (active) | 8.21% (active) | 103% | 88% | 60.4% | 41.5% | 44.1% | 91.7% | 32.6% | 29.8% |
| CN1CCN(Cc2ccc(NC(=O)c3cncc(C#Cc4cnc5ccc(OCC6COC6)nn45)c3)cc2C(F)(F)F)CC1 | -83.1% (active) | 0.233% (active) | -88.2% (active) | -63% (active) | -78.5% (active) | -70.2% (active) | -93.7% (active) | -88.2% (active) | -51.6% (active) | -86.8% (active) | -32.9% (active) | -50.9% (active) | -97.9% (active) | -44.9% (active) | -66.8% (active) | -27.7% (active) | -97% (active) | -49.8% (active) | -94% (active) | -85% (active) |
| CN1CCN(c2ccc(Nc3nc(NCCCNS(=O)(=O)c4ccc(F)cc4)c4sccc4n3)cc2)CC1 | 72.6% | 10.4% | -66.2% (active) | 43.2% | 36.5% | 60.3% | 32.4% | -76% (active) | -28.6% (active) | -21.3% (active) | 25.5% | 11.4% | 78.5% | 74.5% | 15.7% | 60.5% | 20.5% | 21.1% | -5.7% (active) | -42.9% (active) |
| COc1ccccc1N1CCN(C2=C(Cl)C(=O)c3ncccc3C2=O)CC1 | 48% | 9.05% (active) | 58.8% | 86.4% | 71% | 87.6% | 107% | 95% | 95% | 88.1% | 55.5% | 111% | 86% | 88.8% | 102% | 79% | 96.4% | 83% | 50.2% | 98.4% |
